Most compounds without a hit are left out; they make up all but 1.1% or so of the library.
HTR5A inv ctr: HTR5A inverse agonism, opioid heterodimer counter-screen | P47898 | HTR5A cell line, luminescence | inhibition, % at 9.3 µM | 340,000 tested, 0.083% active | AID 504634; in the data active means inhibition mostly above about 23%, no sharp cut-off; inactive means mostly below about 18%
Target sequence (P47898 whole entry, looked up): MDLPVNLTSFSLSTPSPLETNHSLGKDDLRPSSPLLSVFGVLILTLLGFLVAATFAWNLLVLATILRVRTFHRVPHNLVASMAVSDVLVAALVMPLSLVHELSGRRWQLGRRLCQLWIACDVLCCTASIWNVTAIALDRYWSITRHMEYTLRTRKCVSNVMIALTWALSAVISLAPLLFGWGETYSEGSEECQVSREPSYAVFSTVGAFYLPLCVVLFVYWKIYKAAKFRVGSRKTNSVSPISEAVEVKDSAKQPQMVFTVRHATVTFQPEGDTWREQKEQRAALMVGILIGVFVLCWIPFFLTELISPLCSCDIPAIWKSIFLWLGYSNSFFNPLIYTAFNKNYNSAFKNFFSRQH
HTR5A ag ctr: counter-screen for OPRM1-OPRD1 agonists: human HTR5A agonism. P47898. HTR5A agonist assay, luminescence, cell-based. activation, % at 9.3 µM. 340,000 tested, 0.61% active; in the data active means activation mostly above about 9.5%, no sharp cut-off; inactive means mostly below about 7.6%
MOR-DOR inv ag: mu-delta opioid heterodimer inverse agonism; P35372+P41143; cell-based MOR-DOR heterodimer luminescence; inhibition, % at 9.3 µM; 340,000 tested, 0.21% active; in the data active means inhibition above about 22%, passing the limit was not always enough
MOR-DOR ag: OPRM1-OPRD1 heterodimerization agonism | activation, % at 9.3 µM | cells, luminescence | AID 504326 | 340,000 tested, 0.3% active
MOR-DOR ag conf: confirmation of human OPRM1-OPRD1 heterodimerization agonists; shares compounds with MOR-DOR ag; cells, MOR-DOR heterodimerization, luminescence complementation; activation, % at 9.3 µM; 830 tested, 45% active
HTR5A ag counter: HTR5A agonism, opioid heterodimer counter-screen; shares compounds with MOR-DOR ag; HTR5A agonist counterscreen, cell luminescence; activation, % at 9.3 µM; 830 tested, 8% active; AID 504905; in the data active means activation above about 17%
Large screens that a line does not name were inactive (follow-up assays come after a bar, where shown). Unless noted, no stated cut-off is given here; in the data, active means activation above about 18%; inactive means the rest.

CCOc1ccc2nc(NCCNC(=O)Nc3ccccc3)c(C#N)cc2c1	MOR-DOR ag 50 | MOR-DOR ag conf 29 | HTR5A ag counter inactive
Brc1ccc(NC2=Nc3ccccc3CC2)cc1	MOR-DOR ag 26.3 | MOR-DOR ag conf 229.9 | HTR5A ag counter inactive
CCOC(=O)c1ccc(N=c2sc(C(=O)OC)cc(=O)n2CCCN2CCOCC2)cc1	none
COc1ccc(C)cc1N(CC(=O)Nc1cccnc1)S(=O)(=O)c1ccc(C)cc1	MOR-DOR ag 69 | MOR-DOR ag conf inactive | HTR5A ag counter inactive
CCc1noc(C)c1C(=O)NCCN1C(=O)S/C(=C\c2ccc(OC)cc2)C1=O	none
COc1cc(CNc2ccc(O)cc2)cc(Br)c1OCc1ccccc1F	MOR-DOR ag 28 | MOR-DOR ag conf inactive | HTR5A ag counter inactive
C(=N\Nc1nc2ccccc2[nH]1)/c1ccccn1	none
CC(NCc1ccccc1Cl)C(=O)Nc1ccc(C#N)cc1 (centres undefined)	none
COC(=O)C1=C(C)N(CCCC(=O)O)C(=O)NC1c1ccccc1OS(=O)(=O)c1ccc([N+](=O)[O-])cc1 (centres undefined)	MOR-DOR ag 51 | MOR-DOR ag conf 46 | HTR5A ag counter inactive
COc1cccc2sc(=NC(=O)CS(=O)(=O)c3ccc(Cl)cc3)n(C)c12	none
CCCC(NCC(O)COc1ccc(-c2ccccc2)cc1)c1ccccc1 (centres undefined)	MOR-DOR ag 22.0 | MOR-DOR ag conf inactive | HTR5A ag counter inactive
CCN(CC)CCSc1nnc2c3ccccc3n(Cc3ccccc3)c2n1	none
COc1ccc(C(=O)OCC(=O)N(C)C2CCS(=O)(=O)C2)cc1Br (centres undefined)	MOR-DOR ag 76 | MOR-DOR ag conf inactive | HTR5A ag counter inactive
C/C=C(\C)CN1CCC(n2nccc2NC(=O)CCc2ccccc2)CC1	MOR-DOR ag 20 | MOR-DOR ag conf inactive | HTR5A ag counter inactive
O=[N+]([O-])c1ccc(SNc2ccccc2)c([N+](=O)[O-])c1	MOR-DOR ag 19.8 | MOR-DOR ag conf inactive | HTR5A ag counter inactive
CCOC(=O)C1(Cc2ccc(Cl)cc2)CCN(Cc2cn(CC)nc2C)CC1	MOR-DOR ag 21 | MOR-DOR ag conf inactive | HTR5A ag counter inactive
COC(=O)C1CCN(C(=O)C2CC(=O)N(c3ccc(C)c(Cl)c3)C2)CC1 (centres undefined)	none
O=C(COC(=O)c1cccnc1)c1ccc(Cl)cc1	none
Cc1ccc(-c2nn(-c3cccc(F)c3)cc2CNCc2cccnc2)o1	MOR-DOR ag 26.1 | MOR-DOR ag conf inactive | HTR5A ag counter inactive
Cn1c(SCC(=O)Nc2ccc(F)cc2)nc2c([nH]c3ccccc32)c1=O	MOR-DOR ag 25.0 | MOR-DOR ag conf 18.4 | HTR5A ag counter inactive
Cn1cc(C(=O)C(=O)NCCc2ccccc2)c2ccccc21	none
O=C1C=CC(=O)c2c(O)c(N3CCN(CCOCCO)CC3)c(Br)c(O)c21	MOR-DOR ag 25 | MOR-DOR ag conf inactive | HTR5A ag counter inactive
CCc1ccccc1NC(=O)c1ccc(OCc2c(C)noc2C)cc1	none
c1ccc(CNc2nc(-c3ccccc3)nc3ccccc23)cc1	none
Cc1ccc(N(CC(=O)N=Nc2c(O)[nH]c3ccccc23)S(C)(=O)=O)c(C)c1	none
Cc1ccccc1OCc1nc(-c2ccc(NC(=O)c3ccco3)cc2)no1	none
CCCCN1C(=S)NC[C@@H]1Cc1ccc(O)cc1	none
COc1ccc2[nH]c3c(N4CCc5ccccc5C4)ncnc3c2c1	MOR-DOR ag 20 | MOR-DOR ag conf inactive | HTR5A ag counter inactive
O=C(Nc1ccccn1)c1cc(-c2cccnc2)nc2ccc(Br)cc12	MOR-DOR ag 32.8 | MOR-DOR ag conf 20.1 | HTR5A ag counter inactive
N#C/C(=C(/O)COC(=O)COc1cccc(Br)c1)c1nc2ccccc2[nH]1	MOR-DOR ag 26 | MOR-DOR ag conf inactive | HTR5A ag counter inactive
Cc1c(C(=O)N(Cc2cccs2)C2CCS(=O)(=O)C2)oc2ccccc12 (centres undefined)	MOR-DOR ag 27 | MOR-DOR ag conf inactive | HTR5A ag counter inactive
Cc1ccccc1NC(=O)C(=O)c1cn(C)c2ccccc12	MOR-DOR ag 24 | MOR-DOR ag conf inactive | HTR5A ag counter inactive
Cc1ccc(-c2nn(-c3cccc(F)c3)cc2CN2CCN(c3ccccn3)CC2)o1	MOR-DOR ag 37.3 | MOR-DOR ag conf inactive | HTR5A ag counter inactive
CC(C)[C@H](NC(=O)c1ccccc1Cl)C(=O)OCC(=O)NC(=O)NCc1ccco1	MOR-DOR ag 314 | MOR-DOR ag conf inactive | HTR5A ag counter inactive
CCOc1ccc(C(=O)Nc2c(C(=O)N3CCC(N4CCCCC4)CC3)oc3ccccc23)cc1	none
Brc1ccc(C[n+]2ccccc2)cc1	none
COc1ccc(C(=O)OCC(=O)N(C)C2CCS(=O)(=O)C2)cc1S(=O)(=O)N(C)Cc1ccccc1 (centres undefined)	none
COc1ccc(CNCc2cn(-c3cccc(F)c3)nc2-c2ccc(C)o2)cc1	MOR-DOR ag 120 | MOR-DOR ag conf inactive | HTR5A ag counter inactive
Cc1cc(=O)c(C(=O)O)nn1-c1cccc(C(F)(F)F)c1	none
O=C(Nc1cccc(-c2nc3ccccc3[nH]2)c1)c1cccc(NC(=O)c2ccco2)c1	MOR-DOR ag 88 | MOR-DOR ag conf inactive | HTR5A ag counter inactive
O=C(CCl)N1N=C(c2ccco2)CC1c1cccs1 (centres undefined)	none
CCN(Cc1ccc2c(c1)OCCO2)C(=O)CN1C(=O)NC2(CCc3ccccc32)C1=O (centres undefined)	none
COc1ccc(C(C(=O)NC2CCCCC2)N(C(=O)Cc2c[nH]c3ccccc23)c2ccc(NC(C)=O)cc2)cc1OC (centres undefined)	MOR-DOR ag 26 | MOR-DOR ag conf 83 | HTR5A ag counter inactive
O=C1c2ccccc2C(=O)c2c1ccc1c(=O)n(C3CCCCC3)[nH]c21	none
COc1ccc(C2CC(c3ccc(Br)cc3)=NN2C(=O)CSC2=NCCS2)cc1 (centres undefined)	MOR-DOR ag 102 | MOR-DOR ag conf inactive | HTR5A ag counter inactive
COc1ccc(C(CNc2ncnc3sccc23)N(C)C)cc1OC (centres undefined)	MOR-DOR ag 20 | MOR-DOR ag conf inactive | HTR5A ag counter 25
COc1ccc(C2CC(c3ccc(OC)cc3)n3nc(NC(=O)c4cccs4)nc3N2)cc1 (centres undefined)	MOR-DOR ag 26 | MOR-DOR ag conf 48 | HTR5A ag counter inactive
O=C(Cn1c(-c2ccccc2)c[n+]2ccsc12)c1ccc(Br)cc1	MOR-DOR ag 171 | MOR-DOR ag conf inactive | HTR5A ag counter inactive
O=C(CSc1ccc(Cl)cc1)Nc1cccc(-c2nc3ccccc3[nH]2)c1	MOR-DOR ag 34 | MOR-DOR ag conf inactive | HTR5A ag counter inactive
CCCCN(CCCC)S(=O)(=O)c1ccc2[nH]c(=O)[nH]c2c1	none
COc1ccc2[nH]cc(CCNC(C)=O)c2c1	none
O=C(c1cnccn1)N(Cc1cccs1)C1(C(=O)NC2CCCCC2)CCCCC1	none
